Data reported in PubChem BioAssay AID1159580 (chemical genetic matrix, 2015).
Among all 5,500 compounds or so, about 2,000 (36%) were called active. Another 18% or so got no clear call; they are omitted. No stated cut-off is given here; in the data, active means normalized growth mostly below about 0.91 (no sharp cut-off); inconclusive means no clear call, values can overlap the other calls; inactive means mostly above about 0.92. Some of the results follow.

Experiment: chemical genetic growth profiling, strain panel (AID 1159580);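 further: tested at 20 µM; growth read once vehicle control cultures reached saturation at 30 °C; 1 = growth at the plate median or of vehicle wells; lower values mean less growth of the strain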
Conditions: growth OD

Measured: normalized growth

Clc1ccc(CSC(Cn2ccnc2)c2ccc(Cl)cc2Cl)cc1 (stereo not given)
active: S. cerevisiae deletion strains, locus YJR075W, strain HOC1, active compounds read low 0.0603 | S. cerevisiae deletion strains, locus YKL009W, strain mrt4, active compounds read low 0.0877 | S. cerevisiae deletion strains, locus YKL068W, active compounds read low 0.0746 | S. cerevisiae deletion strains, locus YKL085W, strain MDH1 (second series), active compounds read low 0.0615 | S. cerevisiae deletion strains, locus YKL085W, strain MDH1, active compounds read low 0.0615 | S. cerevisiae deletion strains, locus YKL160W, strain elf1, active compounds read low 0.065 | S. cerevisiae deletion strains, locus YKL190W, strain CNB1, active compounds read low 0.0451 | S. cerevisiae deletion strains, locus YKR001C, strain vps1, active compounds read low 0.0681 | S. cerevisiae deletion strains, locus YKR026C, strain gcn3, active compounds read low 0.0654 | S. cerevisiae deletion strains, locus YKR091W, strain srl3, active compounds read low 0.0606 | S. cerevisiae deletion strains, locus YLL001W, strain dnm1, active compounds read low 0.0654 | S. cerevisiae deletion strains, locus YLL026W, active compounds read low 0.0574 | S. cerevisiae deletion strains, locus YLL041C, strain sdh2, active compounds read low 0.0577 | S. cerevisiae deletion strains, locus YLR027C, strain aat2, active compounds read low 0.0604 | S. cerevisiae deletion strains, locus YLR039C, strain RIC1, active compounds read low 0.079 | S. cerevisiae deletion strains, locus YLR058C, strain SHM2, active compounds read low 0.0452 | S. cerevisiae deletion strains, locus YLR102C, strain apc9, active compounds read low 0.0588 | S. cerevisiae deletion strains, locus YLR113W, strain HOG1, active compounds read low 0.116 | S. cerevisiae deletion strains, locus YLR221C, strain rsa3, active compounds read low 0.0604 | S. cerevisiae deletion strains, locus YLR258W, strain gsy2, active compounds read low 0.0614 | S. cerevisiae deletion strains, locus YLR262C, strain YPT6 (second series), active compounds read low 0.0789 | S. cerevisiae deletion strains, locus YLR262C, strain YPT6, active compounds read low 0.103 | S. cerevisiae deletion strains, locus YLR268W, strain sec22, active compounds read low 0.0568 | S. cerevisiae deletion strains, locus YLR320W, strain mms22, active compounds read low 0.0761 | S. cerevisiae deletion strains, locus YLR330W, strain CHS5, active compounds read low 0.0514 | S. cerevisiae deletion strains, locus YLR342W, strain FKS1 (second series), active compounds read low 0.0606 | S. cerevisiae deletion strains, locus YLR342W, strain FKS1, active compounds read low 0.0676 | S. cerevisiae deletion strains, locus YLR357W, strain rsc2, active compounds read low 0.12 | S. cerevisiae deletion strains, locus YLR370C, strain arc18, active compounds read low 0.0635 | S. cerevisiae deletion strains, locus YLR371W, strain rom2, active compounds read low 0.0606 | S. cerevisiae deletion strains, locus YLR384C, strain iki3, active compounds read low 0.0593 | S. cerevisiae deletion strains, locus YLR418C, strain cdc73, active compounds read low 0.0853 | S. cerevisiae deletion strains, locus YML016C, strain PPZ1, active compounds read low 0.0444 | S. cerevisiae deletion strains, locus YML032C, strain rad52, active compounds read low 0.0643 | S. cerevisiae deletion strains, locus YML120C, strain ndi1, active compounds read low 0.0571 | S. cerevisiae deletion strains, locus YML124C, strain tub3, active compounds read low 0.0572 | S. cerevisiae deletion strains, locus YMR058W, strain fet3, active compounds read low 0.0638 | S. cerevisiae deletion strains, locus YMR078C, strain ctf18, active compounds read low 0.0695 | S. cerevisiae deletion strains, locus YMR125W, strain sto1, active compounds read low 0.0785 | S. cerevisiae deletion strains, locus YMR129W, active compounds read low 0.0574 | S. cerevisiae deletion strains, locus YMR205C, strain PFK2, active compounds read low 0.0897 | S. cerevisiae deletion strains, locus YMR223W, strain ubp8, active compounds read low 0.0591 | S. cerevisiae deletion strains, locus YMR231W, strain pep5, active compounds read low 0.146 | S. cerevisiae deletion strains, locus YMR263W, strain SAP30, active compounds read low 0.0544 | S. cerevisiae deletion strains, locus YMR307W, strain GAS1, active compounds read low 0.12 | S. cerevisiae deletion strains, locus YNL067W, strain RPL9B, active compounds read low 0.0471 | S. cerevisiae deletion strains, locus YNL071W, strain lat1, active compounds read low 0.0619 | S. cerevisiae deletion strains, locus YNL128W, strain TEP1, active compounds read low 0.0608 | S. cerevisiae deletion strains, locus YNL183C, strain NPR1, active compounds read low 0.000263 | S. cerevisiae deletion strains, locus YNL209W, strain ssb2, active compounds read low 0.0676 | S. cerevisiae deletion strains, locus YNL233W, strain BNI4, active compounds read low 0.0515 | S. cerevisiae deletion strains, locus YNL248C, strain rpa49, active compounds read low 0.0789 | S. cerevisiae deletion strains, locus YNL250W, strain rad50, active compounds read low 0.0722 | S. cerevisiae deletion strains, locus YNL271C, strain bni1, active compounds read low 0.0682 | S. cerevisiae deletion strains, locus YNL298W, strain CLA4, active compounds read low 0.0628 | S. cerevisiae deletion strains, locus YNL307C, strain MCK1, active compounds read low 0.0686 | S. cerevisiae deletion strains, locus YNL322C, strain KRE1 (second series), active compounds read low 0.0666 | S. cerevisiae deletion strains, locus YNL322C, strain KRE1, active compounds read low 0.045 | S. cerevisiae deletion strains, locus YNR049C, strain mso1, active compounds read low 0.0586 | S. cerevisiae deletion strains, locus YNR052C, strain pop2, active compounds read low 0.0598 | S. cerevisiae deletion strains, locus YOL006C, strain TOP1, active compounds read low 0.0991 | S. cerevisiae deletion strains, locus YOL012C, strain htz1 0.137 | S. cerevisiae deletion strains, locus YOL147C, strain pex11, active compounds read low 0.0557 | S. cerevisiae deletion strains, locus YOR001W, strain rrp6, active compounds read low 0.0726 | S. cerevisiae deletion strains, locus YOR061W, strain CKA2, active compounds read low 0.0436 | S. cerevisiae deletion strains, locus YOR069W, strain VPS5, active compounds read low 0.0456 | S. cerevisiae deletion strains, locus YOR070C, strain gyp1, active compounds read low 0.0632 | S. cerevisiae deletion strains, locus YOR080W, strain dia2, active compounds read low 0.0638 | S. cerevisiae deletion strains, locus YOR083W, strain WHI5, active compounds read low 0.0689 | S. cerevisiae deletion strains, locus YOR106W, strain vam3, active compounds read low 0.0699 | S. cerevisiae deletion strains, locus YOR136W, strain idh2, active compounds read low 0.0693 | S. cerevisiae deletion strains, locus YOR144C, strain elg1, active compounds read low 0.0562 | S. cerevisiae deletion strains, locus YOR184W, strain ser1, active compounds read low 0.0618 | S. cerevisiae deletion strains, locus YOR231W, strain MKK1, active compounds read low 0.102 | S. cerevisiae deletion strains, locus YOR265W, strain rbl2, active compounds read low 0.0591 | S. cerevisiae deletion strains, locus YOR270C, strain vph1, active compounds read low 0.111 | S. cerevisiae deletion strains, locus YOR290C, strain snf2, active compounds read low 0.0745 | S. cerevisiae deletion strains, locus YOR316C, strain cot1, active compounds read low 0.0584 | S. cerevisiae deletion strains, locus YPL051W, strain arl3, active compounds read low 0.0666 | S. cerevisiae deletion strains, locus YPL078C, strain atp4, active compounds read low 0.0762 | S. cerevisiae deletion strains, locus YPL106C, strain sse1, active compounds read low 0.0973 | S. cerevisiae deletion strains, locus YPL240C, strain hsp82, active compounds read low 0.0582 | S. cerevisiae deletion strains, locus YPL241C, strain CIN2, active compounds read low 0.0455 | S. cerevisiae deletion strains, locus YPL256C, strain CLN2, active compounds read low 0.113 | S. cerevisiae deletion strains, locus YPR119W, strain clb2, active compounds read low 0.061 | S. cerevisiae deletion strains, locus YPR141C, strain kar3, active compounds read low 0.0736 | S. cerevisiae deletion strains, locus YPR163C, strain tif3, active compounds read low 0.067 | S. cerevisiae deletion strains, locus YPR167C, strain met16, active compounds read low 0.0596 | S. cerevisiae deletion strains, strain wtn01, active compounds read low 0.0571 | S. cerevisiae strains, strain wild type, active compounds read low 0.0459
